PubChem BioAssay AID2685 (National Center for Advancing Translational Sciences (NCATS), 2010)
Out of some 320,000 compounds screened, about 2,100 (0.66%) were called active. Not shown: some 53% with an inconclusive outcome. The call rests on the fitted dose curve; in most records, active means well fitted inhibition curve with a large enough effect in the signal ratio, with a control signal flat (not every such curve was filed as active); inconclusive means small, poorly fitted or top-dose-only effect, or effect the other way, or a change in a side signal; inactive means flat fitted curve, though single readings scatter; the % refers to the signal ratio. The full list was thinned out, with actives kept by preference.

Assay: qHTS Assay for Lipid Storage Modulators in Drosophila S3 Cells;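 on cell number change: cells counted by Cell Tracker Red CMTPX staining in the red channel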
Conditions: BODIPY lipid droplet fluorescence, 18-24 h, cells fed with added oleic acid; cell number change: measured here: cell count max response; series mostly up to 46.1 µM
In short: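 Drosophila S3 cells loaded with oleic acid (400 uM, as added) and compounds at several concentrations; lipid droplets imaged by 488-nm laser-scanning cytometry, 500–530 nm intensity and object ratio to cell channel. Percent activity normalized to 20 uM Triacsin C.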
Potency means the concentration at half of the fitted maximal effect.

Structure (SMILES) | Potency | cell number change [%]
C=C(C)Cn1c(CCNC(=O)c2ccco2)nc2ccccc21 | 0.517 µM (active) | 15.2
CC(NC(=O)C1CCCCC1)c1ccc2c(c1)OCCO2 (stereo not drawn) | inactive | 
COc1ccccc1C(C)NC(=O)c1cc(=O)[nH]c2ccccc12 (stereo not drawn) | inactive | -5.13
COc1ccccc1NC(=O)C1=C(C)Nc2nc(CCCO)nn2C1c1ccc2c(c1)OCO2 (stereo not drawn) | inactive | -2.99
COc1ccc(C)cc1NC(=O)C1CCN(S(=O)(=O)c2cccc3nonc23)CC1 | 3.66 µM (active) | 15.9
CCc1ccc(OCC(=O)N(C)CCC#N)c(Br)c1 | inactive | 
OCCCNc1ncnc2oc(-c3ccccc3)c(-c3ccccc3)c12 | inactive | 13.3
COC(=O)CCN(C(=O)c1cccc(OC(C)=O)c1)c1ccccn1 | 25.9 µM (active) | -22.7
O=C(COc1ccc(Cl)cc1Cl)N/N=C/C1CC=CCC1 (stereo not drawn) | 1.84 µM (active) | -11.9
COc1ccc(S(=O)(=O)Oc2ccccc2C(=S)N2CCOCC2)cc1 | 1.46 µM (active) | -29.9
COc1cc(OC)cc(-c2c(-c3cccs3)c3cc(-c4ccc(N(C)C)nc4)ccc3n2C)c1 | inactive | 14.6
Cc1ccc(-n2nnnc2SCCNS(=O)(=O)c2ccccc2)cc1C | inactive | -14.2
N#Cc1ccccc1S(=O)(=O)N1CCN(C(=O)CN2CCCSc3ccccc32)CC1 | 2.06 µM (active) | -12.9
CCn1nc(C)c(CN2CCCC(CO)(Cc3ccccc3)C2)c1C (stereo not drawn) | inactive | 6.82
O=C(OCC#CCSc1nnc(-c2ccccc2)o1)c1cccs1 | inactive | -0.992
COc1ccc(-c2ccc3c(c2)S(=O)(=O)c2cccc(C(=O)O)c2C3=O)cc1OC | inactive | 0.722
Nc1ncc(Br)cc1S(=O)(=O)NC1CCCCC1 | inactive | 6.11
O=C(NCC1CCCO1)C(=O)N/N=C\c1ccc2c(c1)OCO2 (stereo not drawn) | inactive | -7.51
O=C(Nc1ccc2c(c1)OCO2)C1CC(c2ccccc2O)=NO1 (stereo not drawn) | inactive | 19.9
CC(C)Oc1ccc(CNC(=O)C2CCCN(S(=O)(=O)N3CCOCC3)C2)cc1 (stereo not drawn) | inactive | 24.2
COc1ccc(N2C(=O)[C@@H]3Cc4ccccc4CN3C2=O)cc1 | inactive | -10.6

Structure (SMILES) | Potency | cell number change [%]
O=C(NCCC1=CCCCC1)c1ccc(-n2cncn2)c([N+](=O)[O-])c1 | inactive | -27
CCOC(=O)c1ccc(NC(=O)CCc2nc(-c3ccc(C)cc3)no2)cc1 | inactive | 
CC(=O)Nc1ccc(NC(=O)C(C)OC(=O)CCC(=O)c2ccc(F)cc2)cc1 (stereo not drawn) | inactive | 8.99
CC1Cc2ccccc2N1C(=O)CNc1ccccc1N1CCCCC1 (stereo not drawn) | inactive | 1.48
Cc1nc(Cl)sc1C(=O)Nc1ccc(C(C)(C)C)cc1 | 7.31 µM (active) | 1.1
O=C(N/C(=C\c1ccccc1)C(=O)N1CCOCC1)c1ccco1 | inactive | 1.67
CCOc1ncccc1C(=O)Nc1cccc(C(=O)Nc2cccc(S(=O)(=O)CCO)c2)c1 | inactive | -9.36
CSc1ccc(-c2nc(CSCC(=O)NCCCN3CCCC3=O)c(C)o2)cc1 | 1.84 µM (active) | 
Cc1cccc(N2CCN(C(=O)CCCCCn3c(=S)[nH]c4ccc(N5CCOCC5)cc4c3=O)CC2)c1C | 20.6 µM (active) | 1.42
CCN(C(=O)CN1C(=O)/C(=C/c2ccccc2)SC1=S)C1CCS(=O)(=O)C1 (stereo not drawn) | inactive | -6.26
COc1cccc(-c2cccc(NC(=O)C3CCN(Cc4ccc(CO)o4)CC3)c2)c1 | inactive | -8.92
O=C(COC(=O)/C=C/c1cccs1)Nc1ccccc1Cl | inactive | 11.7
Cn1c(=O)c2c(nc(SCc3ccccn3)n2C)n(C)c1=O | inactive | -19.6
CC12COC3(C(=O)Nc4ccccc4F)CC1CCC32C (stereo not drawn) | inactive | -23.5
CC1(C)c2ssc(=S)c2-c2ccccc2N1C(=O)c1ccco1 | 8.2 µM (active) | 1.38
CCOc1c(CNc2nnnn2C)cccc1OC | inactive | 15.4
CC(Oc1ccc(Br)cc1)C(=O)Nc1ccc(N2CCOCC2)cc1N1CCOCC1 (stereo not drawn) | inactive | -0.694
CN(C)c1ccc(/C=C2\SC(=O)N(CC(O)Cn3c4ccccc4c4ccccc43)C2=O)cc1 (stereo not drawn) | inactive | 1.42
O=C1CC(=O)N(CCc2ccccc2)C(=O)N1CCc1ccccc1 | inactive | -9.18
COc1cccc(N2CCN(c3nc(C)cc(=O)[nH]3)CC2)c1 | inactive | 15.9
CCOC(=O)C(N)CSC1CC(=O)N(c2ccc(OCC)cc2)C1=O (stereo not drawn) | inactive | 8.77

Structure (SMILES) | Potency | cell number change [%]
O=C(O)CCn1c(=S)oc2ccccc21 | inactive | 2.74
N#Cc1ccccc1S(=O)(=O)N1CCN(C(=O)C2CCC2)CC1 | inactive | 17.3
COc1ccccc1CNC(=O)COc1cc2c(c3oc(=O)cc(C)c13)CCC(C)(C)O2 | inactive | 5.31
O=C(NCCc1ccccc1)C1CCCN(C(=O)Nc2ccc(F)cc2)C1 (stereo not drawn) | inactive | 16.8
COc1cccc(NC(=O)c2ccc(CN3CCc4ccccc4C3)cc2)c1 | inactive | 26.4
COc1ccc(-n2c(O)c(/C=N/NS(=O)(=O)c3ccc(C)cc3)c3ccccc3c2=O)cc1OC | 8.2 µM (active) | -21
Cc1ccc2nc(SCC(=O)Nc3ccc(Br)cc3)nc(=O)n2c1 | inactive | -15.9
Cc1ccc(/C=N/NC(=O)CSc2nc3ccccc3[nH]2)o1 | inactive | 23.1
COc1ccc(-n2c(SCC(=O)NCC3CCCO3)nc3c([nH]c4ccccc43)c2=O)cc1OC (stereo not drawn) | inactive | -13.6
CCCc1cc(=O)oc2cc(C)cc(OCC(=O)NCc3cccnc3)c12 | inactive | -12.5
CCCCn1c(N)c(N(CC)C(=O)C2CCCC2)c(=O)[nH]c1=O | inactive | 14.7
Cc1nc(SCC(=O)c2ccc(Cl)cc2)c([N+](=O)[O-])[nH]1 | inactive | -28.5
COc1cc(/C=C2/C(=N)N3N=C(C)SC3=NC2=O)ccc1OS(=O)(=O)c1ccc(C)cc1 | inactive | -5.04
O=C1CCCC2(O)C1C(c1cccc(Br)c1)NC(=O)N2Cc1ccccc1 (stereo not drawn) | inactive | 1.15
Cn1c2ccccc2c(=O)c2ccc(C#Cc3ccccn3)cc21 | 14.6 µM (active) | -26.5
Cc1ccc(-n2cc(S(=O)(=O)c3ccc(C)cc3)[nH]c2=O)cc1 | inactive | 12.8
C=CCNc1nc(C(=O)OCC(=O)c2ccccc2)cs1 | inactive | 16.2
NS(=O)(=O)c1ccc(CNC(=O)c2cc(=O)c3cc(Cl)ccc3o2)cc1 | inactive | -18
N=C1/C(=C\c2ccc(-c3cccc(Cl)c3)o2)C(=O)N=C2SC=C(c3ccccc3)N12 | inactive | -13.8
